Rows were chosen to be rich in hits. Some 1.9% of all compounds tested hit in one or more screens of this group.
KLF5 inh: KLF5 expression inhibitors, primary screen, DLD-1 cells, luminescence; DLD-1 KLF5 promoter-luciferase reporter; hit rate 0.23% among 290,000; inhibition, % at 5 µM; AID 1700, 2009;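 active means inhibition above a per-plate limit of that plate's mean compound inhibition plus 3 SD, cut at about 60% in these data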;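 further: 0% = DMSO wells and 100% = LY294002 at 200 µM; higher means less KLF5 promoter-driven luciferase light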
IEC-6 cytotox: cytotoxicity in IEC-6 intestinal epithelial cells, primary screen, cytotoxicity control for KLF5 inhibitor project, cell-based, luminescence; IEC-6 cytotoxicity, luminescence viability; inhibition, % at 5 µM; hit rate 0.78% among 290,000; AID 1825, 2009;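 further: 0% = plate median of test compound wells and 100% = cytotoxic reference compound wells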
APP 5UTR inh: inhibitors of APP translation via 5'UTR reporter, primary screen, APP 5'UTR luciferase, SH-SY5Y cells. SH-SY5Y APP 5'UTR-luciferase reporter, luminescence. inhibition, % at 2 µM. hit rate 0.82% among 190,000;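 active means inhibition above a set limit, derived from the sample mean plus 3 SD, cut at about 45% in these data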
BaF3 parental: parental Ba/F3 cell viability inhibition, counter-screen for JAK2V617F inhibitor project, murine pro-B, CellTiter-Glo luminescence. inhibition, % at 5.6 µM. hit rate 1.1% among 220,000. CellTiter-Glo ATP luminescence;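 active means inhibition above a per-campaign cutoff, the mean inhibition of all tested compounds plus 3 SD, cut at about 27% in these data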;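 further: 0% = DMSO wells and 100% = JAK Inhibitor I control wells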
Ba/F3 V617F tox: reduced viability of JAK2V617F-dependent Ba/F3 cells, primary screen, JAK2V617F inhibitor project, cell-based, Ba/F3 EpoR-JAK2V617F, luminescence; ATP luminescence; inhibition, % at 5.6 µM; hit rate 1.1% among 220,000; AID 1446, 2008;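 active means inhibition above the campaign mean plus 3 SD over all tested compounds, cut at about 24% in these data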;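 further: cytokine-independent growth of Ba/F3 cells driven by EpoR plus mutant JAK2; 0% = DMSO-treated cells and 100% = JAK inhibitor I control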
IEC-6 tox confirm: cytotoxic compounds in IEC-6 epithelial cells, confirmation, cytotoxicity control, cell-based, luminescence | hit rate 63% among 1,900 | AID 1907, 2009 | inhibition, % at 5 µM | IEC-6 rat intestinal epithelial viability | shares compounds with IEC-6 cytotox;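 further: 0% = vehicle and 100% = reference cytotoxic drug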
* = called active by the depositor; x = no result shown. Unless noted, no stated cut-off is given here; in the data, active means inhibition above about 22%; inactive means the rest.

SMILES | KLF5 inh | IEC-6 cytotox | APP 5UTR inh | BaF3 parental | Ba/F3 V617F tox | IEC-6 tox confirm
Cc1cnc(NC(=O)CC(C)c2ccccc2)s1 (centres undefined) | 28 | 33* | x | x | x | 23*
Cc1cccc(-n2ncc3c2CCCC3NC(=O)c2ccc[n+]([O-])c2)c1C (centres undefined) | -29 | -6 | x | x | x | x
CC1(C)Cc2nc3sc4c(SCC(=O)NCc5ccccc5)ncnc4c3cc2CO1 | 15 | 48* | 67* | 36* | 53* | 51*
CC(C)[C@H](NC(=O)c1ccccc1Cl)C(=O)Nc1nc(-c2ccccn2)cs1 | 27 | 40* | 3 | 12 | 0 | 40*
CC(C)(C)c1ccc(C(=O)NNC(=S)NC(=O)c2cccnc2)cc1 | 27 | 30* | x | x | x | 23*
COc1ccc(-c2cc(C(=O)N/N=C(\C)c3cccnc3)c3cc(C)ccc3n2)cc1OC | -9 | 34* | x | x | x | 19
O=C(O)c1ccc(N/N=C/C=C/c2ccccc2[N+](=O)[O-])cc1 | -135 | 24* | -113 | -1 | 4 | 39*
O=C(C#Cc1ccccc1)c1ccco1 | 54 | 101* | x | x | x | 28*
O=C(Nc1ccc(-c2nc3ncccc3o2)cc1)c1ccc([N+](=O)[O-])o1 | 14 | 80* | x | x | x | 8
Cc1[nH]c(=O)c(C#N)c2c1COC(C)(C)C2 | -12 | -2 | 1 | 6 | -3 | x
COc1ccc2c(c1)c(CC(=O)Nc1ccc(C(C)=O)cc1)c(C)n2C(=O)c1ccc(Cl)cc1 | -22 | -2 | -3 | 6 | 1 | x
Cc1ccccc1Oc1nc2c(C)cccn2c(=O)c1/C=C(\C#N)C(=O)NC1CCS(=O)(=O)C1 (centres undefined) | 11 | 55* | x | 0 | -6 | 29*
Cc1cnc(C(=O)Nc2cccc3cccnc23)cn1 | -1 | 91* | 74* | 34* | 90* | 18
Cc1nc2cc(NC(=O)c3ccc([N+](=O)[O-])s3)ccc2s1 | 29 | 30* | x | x | x | 19
Cc1c(C(=O)C(=O)N2c3ccccc3CC2C)c2ccccc2n1C (centres undefined) | 4 | 9 | -7 | 8 | 3 | x
C[C@@H]1C[C@H](O)c2cc(Cl)ccc2N1 | -31 | 1 | -11 | 4 | 0 | x
CC(=O)NC1CCCc2c1cnn2-c1ccc(C(C)(C)C)cc1 (centres undefined) | -32 | -1 | x | x | x | x
Cn1c(=O)cc(OCC(=O)NC2CCCCC2)c2ccccc21 | -11 | 8 | 4 | 6 | 2 | x
Cc1ccc(CN2CCCCC2C(=O)Nc2ccc(Oc3cccnc3)cc2)o1 (centres undefined) | 27 | 38* | x | x | x | 37*
Cc1ccc2nc(SCc3nnc(-c4ccccc4Br)o3)[nH]c2c1 | -7 | 22* | -16 | 4 | -4 | 15
O=C(CC1C(=O)NCCN1Cc1ccc(-c2ccccc2)cc1)NC1CCC1 (centres undefined) | -17 | -7 | -11 | 3 | 1 | x
N#CC1CC(c2ccccc2)Nc2cc(Cl)ccc2N1 (centres undefined) | -64 | 40* | x | -1 | 2 | 21
O=C1c2ccccc2C(=O)N1c1cccc2cccnc12 | -23 | 44* | -10 | 10 | 3 | 9
CC1CCC(C(C)C)C(OCC(O)CN2CCOCC2)C1 (centres undefined) | -30 | 4 | -1 | 2 | 3 | x
CN(C)c1ccccc1C(=O)c1ccccc1N(C)C | -18 | 74* | 91* | 75* | 77* | 22*
SMILES | KLF5 inh | IEC-6 cytotox | APP 5UTR inh | BaF3 parental | Ba/F3 V617F tox | IEC-6 tox confirm
COC(=O)c1c(-c2ccc(Br)cc2)noc1N | -40 | 2 | -21 | 6 | 4 | x
Cc1cccc(OCC(=O)Nc2ccc(C(=O)NCc3cccnc3)cc2)c1 | 7 | 26* | 10 | -4 | 12 | -12
COc1ccc(C(=O)C(CCC(CNC(C)(C)C)C(=O)c2ccc(OC)cc2)CNC(C)(C)C)cc1 (centres undefined) | -3 | 71* | 97* | 101* | 102* | 60*
CCc1cc(C(=O)N/N=C/c2ccc(OC)cc2)c2ccccc2n1 | 49 | 30* | x | x | x | 17
CC(C)C(C(=O)Nc1ccc2c(c1)OCO2)N1C(=O)c2ccccc2C1=O (centres undefined) | -32 | -6 | 4 | 8 | -3 | x
CCOC(=O)N1CCN(C(=O)CSc2nnc(-c3cc(OC)ccc3OC)o2)CC1 | -46 | 6 | -18 | 9 | -1 | x
O=C(NCCOc1ccccc1F)c1cc([N+](=O)[O-])ccc1N1CCOCC1 | 43 | 49* | x | x | x | 41*
C=CCc1cccc([C@@H]2[C@@H](C)CC[C@H]3C(=O)N4[C@@H](c5cc(OC)c(OC)c(OC)c5)c5[nH]c6ccccc6c5C[C@H]4C(=O)N23)c1 | 35 | 34* | -3 | -1 | -4 | 9

Bioassay records as filed in PubChem BioAssay.
